The supplement of paper PMC11732987, “Enantioselective OTUD7B fragment discovery through chemoproteomics screening and high-throughput optimisation” (Communications Chemistry, 2025)

Assays:
Test in all cases: log2 ratio of Biotin-Ahx-Ub-VS probe labelling (fragment/DMSO); higher = less target engagement (more negative = stronger competition), active = hit call of the paper (q ≤ 0.05, log2 ratio ≤ -1)
Settings in all cases: compound concentration: 200 uM; treatment time: 3 h
USP16 = USP16 (UniProt Q9Y5T5)
Sequence of USP16 (Q9Y5T5 whole entry, looked up, the tested form may be a part): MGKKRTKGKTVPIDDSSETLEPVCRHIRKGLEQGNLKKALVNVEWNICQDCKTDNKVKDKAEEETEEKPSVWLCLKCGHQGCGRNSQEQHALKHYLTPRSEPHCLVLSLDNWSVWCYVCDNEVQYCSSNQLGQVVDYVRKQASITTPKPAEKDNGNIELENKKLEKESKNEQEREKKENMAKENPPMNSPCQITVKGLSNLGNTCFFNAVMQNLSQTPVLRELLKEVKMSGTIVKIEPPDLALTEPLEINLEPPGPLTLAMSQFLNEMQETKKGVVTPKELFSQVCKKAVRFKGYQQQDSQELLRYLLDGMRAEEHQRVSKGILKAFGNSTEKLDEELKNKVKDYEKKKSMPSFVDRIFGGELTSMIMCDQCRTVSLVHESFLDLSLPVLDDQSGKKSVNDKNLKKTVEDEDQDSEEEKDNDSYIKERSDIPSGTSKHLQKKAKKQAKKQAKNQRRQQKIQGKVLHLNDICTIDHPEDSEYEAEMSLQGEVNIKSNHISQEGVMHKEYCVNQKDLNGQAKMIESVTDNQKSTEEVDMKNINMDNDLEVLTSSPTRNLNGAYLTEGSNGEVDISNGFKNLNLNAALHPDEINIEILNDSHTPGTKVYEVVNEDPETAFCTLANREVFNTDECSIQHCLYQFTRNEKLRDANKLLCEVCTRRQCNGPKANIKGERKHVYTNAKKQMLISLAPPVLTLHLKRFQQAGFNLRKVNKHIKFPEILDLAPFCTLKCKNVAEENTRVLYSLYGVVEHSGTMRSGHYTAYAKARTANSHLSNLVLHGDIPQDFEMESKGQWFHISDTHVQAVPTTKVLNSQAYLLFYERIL
Summary of the method: (§1)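 Labelled DUBs from HEK293T lysate were NeutrAvidin-enriched, digested with LysC and trypsin, and run by diaPASEF LC-MS/MS. Before that, each 495 µg sample in Tris/CHAPS/IGEPAL buffer with protease inhibitors was treated in triplicate with fragment at 200 µM or vehicle for 3 h, then with Biotin-Ahx-Ub-VS at 0.5 µM final for 1 h. Values are average log2 ratios of fragment over vehicle by unpaired t-test, based on global-median-normalised Spectronaut label-free quantities from proteins with ≥2 unique peptides.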

USP19 = target: T1, USP19 (UniProt O94966)
T1 sequence (whole entry): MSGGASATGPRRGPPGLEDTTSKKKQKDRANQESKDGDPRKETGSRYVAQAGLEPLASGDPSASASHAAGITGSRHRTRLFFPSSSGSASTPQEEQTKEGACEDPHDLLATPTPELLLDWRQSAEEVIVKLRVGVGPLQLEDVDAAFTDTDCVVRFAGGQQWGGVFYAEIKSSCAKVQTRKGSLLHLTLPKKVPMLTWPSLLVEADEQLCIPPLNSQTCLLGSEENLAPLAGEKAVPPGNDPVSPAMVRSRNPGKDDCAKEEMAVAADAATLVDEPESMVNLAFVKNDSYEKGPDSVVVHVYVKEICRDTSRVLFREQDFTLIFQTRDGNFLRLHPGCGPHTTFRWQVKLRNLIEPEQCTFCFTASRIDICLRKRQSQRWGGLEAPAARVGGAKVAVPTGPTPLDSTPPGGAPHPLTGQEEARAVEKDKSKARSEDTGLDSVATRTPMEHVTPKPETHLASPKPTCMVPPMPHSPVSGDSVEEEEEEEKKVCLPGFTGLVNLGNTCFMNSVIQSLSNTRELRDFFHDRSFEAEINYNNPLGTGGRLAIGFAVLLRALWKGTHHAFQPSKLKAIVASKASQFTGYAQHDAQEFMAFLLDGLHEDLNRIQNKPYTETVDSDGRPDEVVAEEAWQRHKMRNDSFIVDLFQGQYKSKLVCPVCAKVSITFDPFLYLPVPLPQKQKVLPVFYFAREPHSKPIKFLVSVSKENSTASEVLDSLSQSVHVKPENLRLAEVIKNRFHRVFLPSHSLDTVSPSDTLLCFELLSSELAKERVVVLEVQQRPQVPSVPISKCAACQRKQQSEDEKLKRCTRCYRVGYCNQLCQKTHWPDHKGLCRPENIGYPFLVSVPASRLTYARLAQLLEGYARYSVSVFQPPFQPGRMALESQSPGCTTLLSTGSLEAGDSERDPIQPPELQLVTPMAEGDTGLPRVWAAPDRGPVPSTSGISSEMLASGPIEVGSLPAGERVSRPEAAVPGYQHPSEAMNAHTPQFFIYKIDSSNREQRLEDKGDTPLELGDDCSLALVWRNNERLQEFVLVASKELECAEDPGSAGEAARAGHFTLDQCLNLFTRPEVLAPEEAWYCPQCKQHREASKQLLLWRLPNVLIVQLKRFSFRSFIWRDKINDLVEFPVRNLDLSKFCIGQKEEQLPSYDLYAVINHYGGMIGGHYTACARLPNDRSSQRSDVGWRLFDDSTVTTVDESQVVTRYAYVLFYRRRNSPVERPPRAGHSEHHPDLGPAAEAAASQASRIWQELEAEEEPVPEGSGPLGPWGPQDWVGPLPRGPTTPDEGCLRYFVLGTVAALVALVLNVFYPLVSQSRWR
Summary of the method: as §1

USP24 = USP24 (UniProt Q9UPU5)
Sequence of USP24 (Q9UPU5 whole entry): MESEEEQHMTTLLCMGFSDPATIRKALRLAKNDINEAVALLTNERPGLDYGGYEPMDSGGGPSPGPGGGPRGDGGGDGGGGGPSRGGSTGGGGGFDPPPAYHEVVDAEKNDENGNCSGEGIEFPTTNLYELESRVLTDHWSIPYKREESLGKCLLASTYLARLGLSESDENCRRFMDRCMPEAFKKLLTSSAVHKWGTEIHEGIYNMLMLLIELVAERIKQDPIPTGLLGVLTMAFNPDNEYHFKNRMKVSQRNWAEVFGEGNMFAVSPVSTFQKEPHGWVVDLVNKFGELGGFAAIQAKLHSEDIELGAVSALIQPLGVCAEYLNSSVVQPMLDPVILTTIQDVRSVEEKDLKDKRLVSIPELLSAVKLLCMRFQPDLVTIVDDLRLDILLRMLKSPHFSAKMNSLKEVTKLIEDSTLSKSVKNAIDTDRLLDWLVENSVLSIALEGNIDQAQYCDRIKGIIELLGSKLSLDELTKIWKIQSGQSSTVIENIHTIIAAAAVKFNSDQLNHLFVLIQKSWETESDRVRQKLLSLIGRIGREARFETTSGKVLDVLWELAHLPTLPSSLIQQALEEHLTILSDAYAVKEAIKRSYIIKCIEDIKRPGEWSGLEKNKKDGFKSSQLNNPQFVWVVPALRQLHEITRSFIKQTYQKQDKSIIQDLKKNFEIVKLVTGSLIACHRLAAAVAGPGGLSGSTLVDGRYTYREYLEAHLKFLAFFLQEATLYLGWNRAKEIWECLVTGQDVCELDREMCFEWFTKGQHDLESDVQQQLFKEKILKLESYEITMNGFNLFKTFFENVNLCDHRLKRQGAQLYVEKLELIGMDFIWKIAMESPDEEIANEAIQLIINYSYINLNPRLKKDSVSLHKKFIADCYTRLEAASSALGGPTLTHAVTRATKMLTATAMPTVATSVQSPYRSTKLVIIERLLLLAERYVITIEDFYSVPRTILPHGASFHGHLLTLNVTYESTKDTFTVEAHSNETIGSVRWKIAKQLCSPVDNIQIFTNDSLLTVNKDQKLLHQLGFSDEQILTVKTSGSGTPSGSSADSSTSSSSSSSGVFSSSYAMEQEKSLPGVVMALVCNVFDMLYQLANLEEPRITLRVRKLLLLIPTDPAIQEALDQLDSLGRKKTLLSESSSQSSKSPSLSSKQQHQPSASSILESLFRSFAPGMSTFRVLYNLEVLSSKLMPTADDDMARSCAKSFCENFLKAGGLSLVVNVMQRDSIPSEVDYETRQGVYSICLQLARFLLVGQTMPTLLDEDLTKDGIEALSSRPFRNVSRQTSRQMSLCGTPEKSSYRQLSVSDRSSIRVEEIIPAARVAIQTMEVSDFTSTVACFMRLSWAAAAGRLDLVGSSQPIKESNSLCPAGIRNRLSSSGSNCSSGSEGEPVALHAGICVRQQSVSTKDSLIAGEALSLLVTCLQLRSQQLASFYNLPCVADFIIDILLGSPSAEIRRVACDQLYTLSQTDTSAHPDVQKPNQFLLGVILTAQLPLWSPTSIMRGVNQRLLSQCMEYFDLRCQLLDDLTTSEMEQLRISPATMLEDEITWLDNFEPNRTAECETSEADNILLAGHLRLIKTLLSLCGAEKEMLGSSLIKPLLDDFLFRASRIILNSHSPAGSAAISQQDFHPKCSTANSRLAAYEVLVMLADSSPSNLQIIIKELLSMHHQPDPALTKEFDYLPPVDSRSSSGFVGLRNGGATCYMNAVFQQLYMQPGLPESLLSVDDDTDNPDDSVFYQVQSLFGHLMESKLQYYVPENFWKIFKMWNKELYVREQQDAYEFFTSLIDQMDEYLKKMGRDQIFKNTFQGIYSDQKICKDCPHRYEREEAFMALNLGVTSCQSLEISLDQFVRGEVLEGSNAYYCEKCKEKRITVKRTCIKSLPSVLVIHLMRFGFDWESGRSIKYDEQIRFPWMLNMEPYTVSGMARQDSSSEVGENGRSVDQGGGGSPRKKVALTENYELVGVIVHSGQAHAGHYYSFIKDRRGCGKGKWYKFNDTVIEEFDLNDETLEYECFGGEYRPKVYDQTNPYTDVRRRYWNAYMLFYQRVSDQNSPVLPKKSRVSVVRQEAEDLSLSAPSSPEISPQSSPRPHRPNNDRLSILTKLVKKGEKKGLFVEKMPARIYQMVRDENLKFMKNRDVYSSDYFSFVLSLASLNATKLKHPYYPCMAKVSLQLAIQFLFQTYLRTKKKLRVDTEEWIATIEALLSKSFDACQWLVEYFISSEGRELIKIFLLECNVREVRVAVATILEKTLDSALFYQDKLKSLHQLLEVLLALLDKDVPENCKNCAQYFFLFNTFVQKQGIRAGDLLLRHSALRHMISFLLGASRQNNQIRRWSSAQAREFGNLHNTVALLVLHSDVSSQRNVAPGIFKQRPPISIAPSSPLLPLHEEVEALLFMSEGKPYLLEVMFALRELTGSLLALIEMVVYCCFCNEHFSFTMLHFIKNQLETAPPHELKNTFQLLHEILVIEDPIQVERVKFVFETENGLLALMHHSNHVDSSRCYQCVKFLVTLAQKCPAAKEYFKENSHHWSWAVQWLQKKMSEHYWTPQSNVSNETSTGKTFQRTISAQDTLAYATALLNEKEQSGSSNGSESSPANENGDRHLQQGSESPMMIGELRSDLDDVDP
Summary of the method: as §1

USP25 = target: T2, USP25 (UniProt Q9UHP3)
T2 sequence (whole entry): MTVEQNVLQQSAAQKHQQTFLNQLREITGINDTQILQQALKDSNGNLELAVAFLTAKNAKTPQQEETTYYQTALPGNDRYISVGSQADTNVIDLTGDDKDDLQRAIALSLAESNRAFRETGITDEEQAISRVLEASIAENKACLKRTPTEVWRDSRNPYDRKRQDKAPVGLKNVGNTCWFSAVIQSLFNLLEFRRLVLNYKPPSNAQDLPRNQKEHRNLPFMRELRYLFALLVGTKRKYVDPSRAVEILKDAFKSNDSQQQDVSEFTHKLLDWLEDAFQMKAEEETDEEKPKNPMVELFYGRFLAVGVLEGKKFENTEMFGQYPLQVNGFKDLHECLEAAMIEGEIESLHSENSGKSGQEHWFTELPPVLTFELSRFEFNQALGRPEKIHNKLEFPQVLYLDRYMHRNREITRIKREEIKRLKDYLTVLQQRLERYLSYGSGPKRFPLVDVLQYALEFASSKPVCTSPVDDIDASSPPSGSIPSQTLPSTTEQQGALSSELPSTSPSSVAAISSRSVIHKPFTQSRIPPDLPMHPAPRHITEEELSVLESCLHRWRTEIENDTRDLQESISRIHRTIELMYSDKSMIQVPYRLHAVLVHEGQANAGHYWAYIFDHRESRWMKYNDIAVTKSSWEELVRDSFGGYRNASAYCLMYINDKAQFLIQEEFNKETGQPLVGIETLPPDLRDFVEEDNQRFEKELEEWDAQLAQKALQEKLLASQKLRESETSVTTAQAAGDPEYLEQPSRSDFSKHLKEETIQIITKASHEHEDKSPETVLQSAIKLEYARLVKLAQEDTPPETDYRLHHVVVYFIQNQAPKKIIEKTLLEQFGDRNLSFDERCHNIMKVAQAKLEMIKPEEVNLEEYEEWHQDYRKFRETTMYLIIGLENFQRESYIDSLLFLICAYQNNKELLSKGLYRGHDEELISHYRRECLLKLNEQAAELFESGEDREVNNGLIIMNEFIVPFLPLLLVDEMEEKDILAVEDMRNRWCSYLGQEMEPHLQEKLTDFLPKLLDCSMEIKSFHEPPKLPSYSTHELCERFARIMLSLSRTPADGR
Summary of the method: as §1

USP28 = target: T3, USP28 (UniProt Q96RU2)
T3 sequence (whole entry): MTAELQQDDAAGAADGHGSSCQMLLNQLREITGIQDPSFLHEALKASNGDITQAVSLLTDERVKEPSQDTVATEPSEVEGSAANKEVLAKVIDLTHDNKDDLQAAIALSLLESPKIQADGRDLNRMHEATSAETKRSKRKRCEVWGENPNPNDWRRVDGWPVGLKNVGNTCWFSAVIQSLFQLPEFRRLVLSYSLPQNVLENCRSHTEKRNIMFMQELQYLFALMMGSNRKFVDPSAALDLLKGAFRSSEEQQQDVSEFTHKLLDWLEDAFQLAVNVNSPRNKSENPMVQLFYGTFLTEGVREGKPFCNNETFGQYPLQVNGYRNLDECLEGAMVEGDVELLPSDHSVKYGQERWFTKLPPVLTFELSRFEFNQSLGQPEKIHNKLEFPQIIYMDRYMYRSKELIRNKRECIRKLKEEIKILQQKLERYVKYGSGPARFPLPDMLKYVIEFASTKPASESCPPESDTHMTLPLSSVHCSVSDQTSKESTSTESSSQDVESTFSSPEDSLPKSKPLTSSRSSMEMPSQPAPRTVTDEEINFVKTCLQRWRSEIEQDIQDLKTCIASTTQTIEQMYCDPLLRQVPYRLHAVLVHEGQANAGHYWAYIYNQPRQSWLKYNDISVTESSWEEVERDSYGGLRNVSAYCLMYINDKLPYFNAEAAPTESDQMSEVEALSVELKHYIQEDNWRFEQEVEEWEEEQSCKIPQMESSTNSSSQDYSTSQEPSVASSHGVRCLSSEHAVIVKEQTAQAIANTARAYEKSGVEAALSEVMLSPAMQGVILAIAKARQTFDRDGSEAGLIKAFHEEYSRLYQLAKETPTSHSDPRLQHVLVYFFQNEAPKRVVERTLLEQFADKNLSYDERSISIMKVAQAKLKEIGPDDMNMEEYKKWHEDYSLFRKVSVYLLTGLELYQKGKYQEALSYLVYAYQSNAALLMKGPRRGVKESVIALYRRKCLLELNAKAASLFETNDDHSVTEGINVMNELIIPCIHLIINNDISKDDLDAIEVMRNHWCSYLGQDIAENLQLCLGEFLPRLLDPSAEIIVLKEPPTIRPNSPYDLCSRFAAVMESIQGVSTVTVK
Summary of the method: as §1

Measured: log2 ratio of Biotin-Ahx-Ub-VS probe labelling

O=C(CCl)N1CCC(c2ccn[nH]2)C1 (stereo not given)
inactive: USP16 -0.161 | USP19 -0.276 | USP24 -0.326 | USP25 -0.433 | USP28 -0.425
